# Assay results: publication PMC7862700, “An all-to-all approach to the identification of sequence-specific readers for epigenetic DNA modifications on cytosine”
# Experiments:
# Test in all cases: DAPPL (digital affinity profiling via proximity ligation, sequencing); 10 mM Tris-HCl pH 7.5, 50 mM NaCl, 1 mM DTT, 4% glycerol, room temperature, 30 min; GST-TFs on glutathione beads, 16-mer random dsDNA library, 0.1% formaldehyde crosslink after washing; high values mean tight binding
# [1] = biological target: T1, EHF (Homo sapiens, UniProt Q9NZC4 1-300); conditions: protein: recombinant; tags: N-terminal GST; dsDNA, one strand shown
# T1 sequence: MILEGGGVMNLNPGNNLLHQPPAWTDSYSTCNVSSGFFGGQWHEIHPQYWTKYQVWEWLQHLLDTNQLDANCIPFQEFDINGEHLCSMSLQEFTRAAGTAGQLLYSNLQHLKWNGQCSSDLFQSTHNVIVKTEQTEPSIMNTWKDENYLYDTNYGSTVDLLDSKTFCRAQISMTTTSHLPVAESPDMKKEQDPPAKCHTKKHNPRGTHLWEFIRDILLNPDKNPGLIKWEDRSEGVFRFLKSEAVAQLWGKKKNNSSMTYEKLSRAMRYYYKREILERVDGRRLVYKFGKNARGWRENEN
# Method in brief: (§1)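 After expression in yeast as GST fusions, human transcription factors were bound to glutathione beads, DNA-barcoded and mixed with a tag-only sample. The pools were incubated with 200 nmole of a 16-mer random double-stranded DNA library in Tris/NaCl/DTT/glycerol buffer (30 min, room temperature), washed and crosslinked with 0.1% formaldehyde. Proximity ligation with BsaI/T4 ligase ran for 1 h at 37 °C, before PCR amplification and sequencing on an Illumina NextSeq500. Binding signal is a hexamer's read frequency for a factor divided by its frequency for the tag-only sample.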
# [2] = biological target: HSF1 (Homo sapiens, UniProt Q00613 1-529); conditions: protein: recombinant; tags: N-terminal GST; chain copies: 3; dsDNA, one strand shown
# HSF1, sequence (Q00613 whole entry): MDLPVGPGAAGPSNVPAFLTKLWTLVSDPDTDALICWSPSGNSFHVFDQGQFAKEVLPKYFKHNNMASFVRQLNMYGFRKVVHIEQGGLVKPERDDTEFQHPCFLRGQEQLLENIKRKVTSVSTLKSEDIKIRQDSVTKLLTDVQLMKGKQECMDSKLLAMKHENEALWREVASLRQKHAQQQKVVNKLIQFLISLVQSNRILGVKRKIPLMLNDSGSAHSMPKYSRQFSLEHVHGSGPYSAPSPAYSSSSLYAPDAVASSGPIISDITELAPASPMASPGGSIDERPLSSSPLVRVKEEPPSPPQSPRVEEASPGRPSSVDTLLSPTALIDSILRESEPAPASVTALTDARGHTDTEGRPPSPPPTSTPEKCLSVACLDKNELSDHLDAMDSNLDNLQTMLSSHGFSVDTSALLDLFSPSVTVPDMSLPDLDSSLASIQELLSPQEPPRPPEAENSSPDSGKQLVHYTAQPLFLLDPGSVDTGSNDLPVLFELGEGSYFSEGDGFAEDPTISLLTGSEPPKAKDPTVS
# Method in brief: as §1
# [3] = biological target: T2, ELF3 (Homo sapiens, UniProt P78545 1-371); conditions: protein: recombinant; tags: N-terminal GST; dsDNA, one strand shown
# T2 sequence: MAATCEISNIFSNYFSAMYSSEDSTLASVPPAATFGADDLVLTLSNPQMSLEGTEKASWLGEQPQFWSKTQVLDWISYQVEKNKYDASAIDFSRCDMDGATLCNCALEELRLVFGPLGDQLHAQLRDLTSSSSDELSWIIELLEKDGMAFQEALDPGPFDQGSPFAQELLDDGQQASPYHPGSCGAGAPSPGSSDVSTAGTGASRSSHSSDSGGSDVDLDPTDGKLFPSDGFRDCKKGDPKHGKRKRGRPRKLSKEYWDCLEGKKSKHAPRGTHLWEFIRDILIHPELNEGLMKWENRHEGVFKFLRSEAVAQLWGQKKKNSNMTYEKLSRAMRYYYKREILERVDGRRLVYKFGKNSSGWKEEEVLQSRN
# Method in brief: as §1
# [4] = biological target: CRX (Homo sapiens, UniProt O43186 1-299); conditions: protein: recombinant; tags: N-terminal GST; dsDNA, one strand shown
# CRX, sequence (O43186 whole entry): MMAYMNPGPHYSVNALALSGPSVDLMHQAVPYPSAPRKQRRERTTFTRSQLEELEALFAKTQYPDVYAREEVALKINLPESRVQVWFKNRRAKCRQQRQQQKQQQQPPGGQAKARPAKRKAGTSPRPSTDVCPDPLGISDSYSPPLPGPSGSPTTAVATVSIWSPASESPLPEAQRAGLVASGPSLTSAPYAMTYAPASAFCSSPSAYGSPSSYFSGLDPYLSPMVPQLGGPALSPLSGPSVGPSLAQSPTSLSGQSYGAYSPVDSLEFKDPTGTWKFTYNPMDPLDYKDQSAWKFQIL
# Method in brief: as §1
# [5] = biological target: ETV6 (Homo sapiens, UniProt P41212 1-452); conditions: protein: recombinant; tags: N-terminal GST; dsDNA, one strand shown
# ETV6, sequence (P41212 whole entry): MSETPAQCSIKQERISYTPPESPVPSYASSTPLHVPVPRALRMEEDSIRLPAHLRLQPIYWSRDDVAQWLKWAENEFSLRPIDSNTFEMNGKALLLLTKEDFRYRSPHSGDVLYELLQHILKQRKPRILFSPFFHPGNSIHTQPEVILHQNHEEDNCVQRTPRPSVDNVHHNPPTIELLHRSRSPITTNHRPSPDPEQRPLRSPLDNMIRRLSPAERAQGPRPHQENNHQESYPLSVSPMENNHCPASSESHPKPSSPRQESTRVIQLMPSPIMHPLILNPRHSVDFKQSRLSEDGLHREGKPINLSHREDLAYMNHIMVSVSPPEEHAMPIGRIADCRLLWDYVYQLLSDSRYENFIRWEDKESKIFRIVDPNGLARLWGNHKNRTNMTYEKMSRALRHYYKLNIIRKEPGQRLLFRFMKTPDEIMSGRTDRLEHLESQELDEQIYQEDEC
# Method in brief: as §1
# [6] = biological target: T3, ELK1 (Homo sapiens, UniProt P19419 1-428); conditions: protein: recombinant; tags: N-terminal GST; dsDNA, one strand shown
# T3 sequence: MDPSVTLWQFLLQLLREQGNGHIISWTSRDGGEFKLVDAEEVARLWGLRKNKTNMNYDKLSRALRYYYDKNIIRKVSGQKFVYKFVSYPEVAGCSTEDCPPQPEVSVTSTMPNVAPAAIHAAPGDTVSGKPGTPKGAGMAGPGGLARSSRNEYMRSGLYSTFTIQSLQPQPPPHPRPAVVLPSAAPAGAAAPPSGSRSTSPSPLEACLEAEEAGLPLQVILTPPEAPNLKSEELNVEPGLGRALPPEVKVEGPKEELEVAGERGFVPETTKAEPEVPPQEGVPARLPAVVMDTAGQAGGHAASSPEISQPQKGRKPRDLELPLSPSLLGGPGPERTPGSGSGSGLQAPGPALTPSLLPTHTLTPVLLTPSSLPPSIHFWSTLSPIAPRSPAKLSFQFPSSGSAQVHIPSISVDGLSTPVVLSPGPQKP
# Method in brief: as §1
# [7] = biological target: SPIB (Homo sapiens, UniProt Q01892 1-262); conditions: protein: recombinant; tags: N-terminal GST; dsDNA, one strand shown
# SPIB, sequence (Q01892 whole entry): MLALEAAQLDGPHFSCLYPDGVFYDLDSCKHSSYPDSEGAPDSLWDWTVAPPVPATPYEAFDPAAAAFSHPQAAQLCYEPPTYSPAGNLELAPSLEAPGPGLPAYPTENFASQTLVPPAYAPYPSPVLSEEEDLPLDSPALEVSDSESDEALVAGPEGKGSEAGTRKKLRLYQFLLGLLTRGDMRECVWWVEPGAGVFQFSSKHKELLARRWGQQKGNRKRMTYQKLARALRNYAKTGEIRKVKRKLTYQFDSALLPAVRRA
# Method in brief: as §1
# [8] = biological target: T4, ETV2 (Homo sapiens, UniProt O00321 1-342); conditions: protein: recombinant; tags: N-terminal GST; dsDNA, one strand shown
# T4 sequence: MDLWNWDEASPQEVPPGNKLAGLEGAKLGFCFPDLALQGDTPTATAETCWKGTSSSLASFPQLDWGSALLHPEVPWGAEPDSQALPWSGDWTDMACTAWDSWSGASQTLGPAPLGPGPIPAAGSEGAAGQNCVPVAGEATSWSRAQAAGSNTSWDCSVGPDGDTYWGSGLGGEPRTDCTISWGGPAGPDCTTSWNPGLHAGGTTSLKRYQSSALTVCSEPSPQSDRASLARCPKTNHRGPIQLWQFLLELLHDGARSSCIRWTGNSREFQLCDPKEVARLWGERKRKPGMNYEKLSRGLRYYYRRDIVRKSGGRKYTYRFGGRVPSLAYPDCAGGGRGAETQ
# Method in brief: as §1
# [9] = biological target: T5, ETV3L (Homo sapiens, UniProt Q6ZN32 1-361); conditions: protein: recombinant; tags: N-terminal GST; dsDNA, one strand shown
# T5 sequence: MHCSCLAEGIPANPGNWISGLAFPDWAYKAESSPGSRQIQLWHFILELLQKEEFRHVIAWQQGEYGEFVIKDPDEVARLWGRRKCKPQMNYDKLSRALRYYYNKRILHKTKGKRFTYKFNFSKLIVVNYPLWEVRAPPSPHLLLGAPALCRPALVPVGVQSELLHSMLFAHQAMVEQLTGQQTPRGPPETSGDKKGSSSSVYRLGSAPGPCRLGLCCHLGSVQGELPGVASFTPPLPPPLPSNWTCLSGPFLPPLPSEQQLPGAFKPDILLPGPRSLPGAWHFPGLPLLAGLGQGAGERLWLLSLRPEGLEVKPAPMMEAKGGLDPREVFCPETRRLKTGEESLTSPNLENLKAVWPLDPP
# Method in brief: as §1
# [10] = biological target: SPI1 (Homo sapiens, UniProt P17947 1-270); conditions: protein: recombinant; tags: N-terminal GST; dsDNA, one strand shown
# Method in brief: as §1
# [11] = biological target: T6, ERF (Homo sapiens, UniProt P50548 1-548); conditions: protein: recombinant; tags: N-terminal GST; dsDNA, one strand shown
# T6 sequence: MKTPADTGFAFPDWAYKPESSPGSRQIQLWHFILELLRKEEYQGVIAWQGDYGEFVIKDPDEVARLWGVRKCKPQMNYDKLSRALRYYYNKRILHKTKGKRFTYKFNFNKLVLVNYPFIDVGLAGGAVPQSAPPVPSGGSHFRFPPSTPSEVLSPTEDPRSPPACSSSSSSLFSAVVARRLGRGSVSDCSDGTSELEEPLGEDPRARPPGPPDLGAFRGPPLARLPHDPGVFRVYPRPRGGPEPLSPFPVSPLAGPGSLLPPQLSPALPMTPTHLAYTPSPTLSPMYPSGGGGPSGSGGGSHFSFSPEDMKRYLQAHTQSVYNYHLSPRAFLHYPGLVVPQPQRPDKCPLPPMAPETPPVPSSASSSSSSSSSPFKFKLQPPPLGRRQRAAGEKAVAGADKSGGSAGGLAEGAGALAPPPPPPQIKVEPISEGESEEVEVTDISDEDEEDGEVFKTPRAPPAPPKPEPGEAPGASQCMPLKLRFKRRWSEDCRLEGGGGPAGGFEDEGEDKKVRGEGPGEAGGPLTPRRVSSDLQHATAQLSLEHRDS
# Method in brief: as §1
# [12] = biological target: T7, ETV7 (Homo sapiens, UniProt Q9Y603 1-341); conditions: protein: recombinant; tags: N-terminal GST; dsDNA, one strand shown
# T7 sequence: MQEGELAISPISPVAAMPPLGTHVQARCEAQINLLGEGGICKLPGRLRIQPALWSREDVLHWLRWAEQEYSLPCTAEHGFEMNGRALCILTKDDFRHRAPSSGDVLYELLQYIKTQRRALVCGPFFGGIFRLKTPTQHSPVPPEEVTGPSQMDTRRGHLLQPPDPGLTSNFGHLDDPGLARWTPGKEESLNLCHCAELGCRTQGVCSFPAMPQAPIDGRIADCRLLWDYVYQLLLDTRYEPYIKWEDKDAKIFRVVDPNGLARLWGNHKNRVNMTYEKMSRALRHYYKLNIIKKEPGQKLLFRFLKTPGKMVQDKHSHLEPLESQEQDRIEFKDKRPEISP
# Method in brief: as §1
# [13] = biological target: T8, GABPA (Homo sapiens, UniProt Q06546 1-454); conditions: protein: recombinant; tags: N-terminal GST; dsDNA, one strand shown
# T8 sequence: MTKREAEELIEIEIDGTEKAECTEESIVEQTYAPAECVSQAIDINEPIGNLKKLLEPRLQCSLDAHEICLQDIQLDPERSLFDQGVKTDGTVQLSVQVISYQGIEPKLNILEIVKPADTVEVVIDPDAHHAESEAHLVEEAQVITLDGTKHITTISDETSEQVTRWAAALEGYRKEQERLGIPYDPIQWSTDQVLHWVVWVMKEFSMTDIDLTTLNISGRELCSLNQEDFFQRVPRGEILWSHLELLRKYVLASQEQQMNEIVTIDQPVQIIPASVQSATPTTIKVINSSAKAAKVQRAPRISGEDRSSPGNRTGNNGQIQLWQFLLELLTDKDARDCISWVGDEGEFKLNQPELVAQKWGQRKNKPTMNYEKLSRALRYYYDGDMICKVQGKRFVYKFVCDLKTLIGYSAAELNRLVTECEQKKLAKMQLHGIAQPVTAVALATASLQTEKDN
# Method in brief: as §1
sequence,measurement,setting,value
TTAGGA,binding signal,[1],"1 fold enrichment (6-mer frequency, TF over GST control)"
same,binding signal,[2],"1.28 fold enrichment (6-mer frequency, TF over GST control)"
same,binding signal,[3],"1.02 fold enrichment (6-mer frequency, TF over GST control)"
same,binding signal,[4],"1.77 fold enrichment (6-mer frequency, TF over GST control)"
same,binding signal,[5],"1 fold enrichment (6-mer frequency, TF over GST control)"
GAATGG,binding signal,[6],"1 fold enrichment (6-mer frequency, TF over GST control)"
same,binding signal,[1],"1.02 fold enrichment (6-mer frequency, TF over GST control)"
same,binding signal,[7],"1.06 fold enrichment (6-mer frequency, TF over GST control)"
same,binding signal,[2],"1.07 fold enrichment (6-mer frequency, TF over GST control)"
same,binding signal,[8],"1.1 fold enrichment (6-mer frequency, TF over GST control)"
same,binding signal,[9],"1.01 fold enrichment (6-mer frequency, TF over GST control)"
same,binding signal,[5],"1.04 fold enrichment (6-mer frequency, TF over GST control)"
GGTTAA,binding signal,[2],"1.02 fold enrichment (6-mer frequency, TF over GST control)"
same,binding signal,[3],"1.03 fold enrichment (6-mer frequency, TF over GST control)"
same,binding signal,[4],"1.31 fold enrichment (6-mer frequency, TF over GST control)"
TTTAGA,binding signal,[10],"1.05 fold enrichment (6-mer frequency, TF over GST control)"
same,binding signal,[2],"1.37 fold enrichment (6-mer frequency, TF over GST control)"
same,binding signal,[8],"1.12 fold enrichment (6-mer frequency, TF over GST control)"
same,binding signal,[4],"1.59 fold enrichment (6-mer frequency, TF over GST control)"
same,binding signal,[11],"1.08 fold enrichment (6-mer frequency, TF over GST control)"
same,binding signal,[12],"1.05 fold enrichment (6-mer frequency, TF over GST control)"
same,binding signal,[5],"1.04 fold enrichment (6-mer frequency, TF over GST control)"
TTAGAG,binding signal,[2],"1.25 fold enrichment (6-mer frequency, TF over GST control)"
same,binding signal,[8],"1.01 fold enrichment (6-mer frequency, TF over GST control)"
same,binding signal,[4],"1.77 fold enrichment (6-mer frequency, TF over GST control)"
TCGAGT,binding signal,[6],"1.01 fold enrichment (6-mer frequency, TF over GST control)"
same,binding signal,[13],"1 fold enrichment (6-mer frequency, TF over GST control)"
same,binding signal,[2],"1.41 fold enrichment (6-mer frequency, TF over GST control)"
same,binding signal,[9],"1.06 fold enrichment (6-mer frequency, TF over GST control)"
AGATCA,binding signal,[2],"1.21 fold enrichment (6-mer frequency, TF over GST control)"
same,binding signal,[8],"1.03 fold enrichment (6-mer frequency, TF over GST control)"
same,binding signal,[4],"1.31 fold enrichment (6-mer frequency, TF over GST control)"
ATCCAG,binding signal,[2],"1.53 fold enrichment (6-mer frequency, TF over GST control)"
same,binding signal,[4],"1.29 fold enrichment (6-mer frequency, TF over GST control)"
GATCTG,binding signal,[2],"1.07 fold enrichment (6-mer frequency, TF over GST control)"
same,binding signal,[4],"1.09 fold enrichment (6-mer frequency, TF over GST control)"
TCCAGA,binding signal,[2],"3.36 fold enrichment (6-mer frequency, TF over GST control)"
same,binding signal,[4],"1.5 fold enrichment (6-mer frequency, TF over GST control)"
